In PubChem BioAssay:
For part of these data: Entries with a potency or affinity are not part of this list. The source made the active and inactive calls. Unless noted, no rule for the calls is given here.

How the values were obtained:
[1] = antimalarial activity against Dd2 strain (AID 2302;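 active = growth inhibition above 50% at the single 2 µM test dose, taken to imply half-maximal potency below 2 µM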;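 also: 0% = DMSO untreated growth and 100% = chloroquine plus artemisinin killed control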); details: P. falciparum Dd2 in RBCs, LDH growth readout, 72 h; at 2 µM; hits give high values
[2] = human hepatoma cell viability loss – ATP luminescence, cytotoxicity control for P. falciparum antimalarial project, primary screen (AID 2303;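 active = inhibition above 50%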;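 also: 0% = DMSO wells and 100% = digitonin-killed cells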); details: HepG2 viability, 24-48 h, at 10 µM, hits give high values
[3] = biological target: L-lactate dehydrogenase (Plasmodium falciparum (isolate CDC / Honduras)) (UniProt Q27743); experiment: PfLDH activity inhibition – cell lysate, 3D7 strain, counter-screen for P. falciparum growth inhibition project (AID 2304);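 also: 0% = vehicle and 100% = reference inhibitor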; details: P. falciparum 3D7 crude extract, LDH APAD/NBT absorbance; at 2 µM; hits give high values
[4] = inhibition of 3D7 malaria parasite growth – strain 3D7 (AID 2306);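 also: 0% = DMSO wells and 100% = chloroquine plus artemisinin control wells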; details: P. falciparum 3D7 erythrocytic growth, LDH absorbance, 72 h; at 2 µM; hits give high values
[5] = biological target: Calcium-dependent protein kinase 1 (Plasmodium falciparum (isolate 3D7)) (UniProt P62344); experiment: PfCDPK1 kinase inhibitors, biochemical, TCAMS library (AID 1159585; cut-off not given, nearly all actives have IC50 up to about 0.98 µM;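 also: inhibitors leave more ATP so luminescence rises with inhibition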); details: recombinant PfCDPK1, Kinase-Glo ATP depletion luminescence
[6] = biological target: Plasmodium falciparum protein kinase 6 (PK6, PF3D7_1337100) (UniProt Q8IDW1); experiment: PfPK6 kinase inhibitors, biochemical, TCAMS library (AID 1159586); details: recombinant PfPK6, Kinase-Glo ATP depletion luminescence
[7] = biological target: Protein kinase 7 (PK7), Plasmodium falciparum 3D7 (PF3D7_0213400) (UniProt Q7YTF7); experiment: inhibition of Plasmodium PK7 catalytic activity – biochemical, TCAMS antimalarial set, Kinase-Glo luminescence (AID 1159587); details: recombinant PfPK7, Kinase-Glo ATP depletion luminescence
[8] = biological target: Calcium-dependent protein kinase 4 (Plasmodium falciparum (isolate 3D7)) (UniProt Q8IBS5); experiment: PfCDPK4 kinase inhibitors, biochemical, TCAMS library (AID 1159588; cut-off not given, nearly all actives have IC50 up to about 0.91 µM); details: recombinant PfCDPK4, Kinase-Glo ATP depletion luminescence
Sequence of Calcium-dependent protein kinase 4 (Plasmodium falciparum (isolate 3D7)) (Q8IBS5 whole entry, looked up): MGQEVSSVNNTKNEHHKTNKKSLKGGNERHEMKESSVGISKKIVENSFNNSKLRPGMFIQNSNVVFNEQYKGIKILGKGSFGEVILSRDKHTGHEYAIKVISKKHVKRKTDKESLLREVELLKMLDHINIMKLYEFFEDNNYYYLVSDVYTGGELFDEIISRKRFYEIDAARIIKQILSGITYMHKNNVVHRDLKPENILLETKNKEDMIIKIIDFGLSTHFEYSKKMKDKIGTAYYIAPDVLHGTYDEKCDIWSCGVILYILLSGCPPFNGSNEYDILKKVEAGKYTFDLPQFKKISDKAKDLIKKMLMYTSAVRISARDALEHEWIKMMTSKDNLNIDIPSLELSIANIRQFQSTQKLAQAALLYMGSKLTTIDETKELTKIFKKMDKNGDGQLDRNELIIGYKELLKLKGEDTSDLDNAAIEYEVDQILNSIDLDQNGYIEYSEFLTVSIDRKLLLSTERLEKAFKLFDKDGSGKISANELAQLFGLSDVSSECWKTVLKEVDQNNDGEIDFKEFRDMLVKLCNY

Sequence of Protein kinase 7 (PK7), Plasmodium falciparum 3D7 (PF3D7_0213400) (Q7YTF7 1-343): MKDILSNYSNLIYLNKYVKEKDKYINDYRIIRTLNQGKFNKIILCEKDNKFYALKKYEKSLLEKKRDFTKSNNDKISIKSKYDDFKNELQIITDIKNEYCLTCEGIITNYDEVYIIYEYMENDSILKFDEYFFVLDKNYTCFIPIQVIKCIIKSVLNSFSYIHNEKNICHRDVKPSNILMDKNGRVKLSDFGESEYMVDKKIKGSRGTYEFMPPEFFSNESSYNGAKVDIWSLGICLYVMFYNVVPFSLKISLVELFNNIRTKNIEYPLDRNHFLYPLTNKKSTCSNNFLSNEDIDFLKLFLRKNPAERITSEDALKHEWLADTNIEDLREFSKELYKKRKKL
Sequence of L-lactate dehydrogenase (Plasmodium falciparum (isolate CDC / Honduras)) (Q27743 whole entry, looked up): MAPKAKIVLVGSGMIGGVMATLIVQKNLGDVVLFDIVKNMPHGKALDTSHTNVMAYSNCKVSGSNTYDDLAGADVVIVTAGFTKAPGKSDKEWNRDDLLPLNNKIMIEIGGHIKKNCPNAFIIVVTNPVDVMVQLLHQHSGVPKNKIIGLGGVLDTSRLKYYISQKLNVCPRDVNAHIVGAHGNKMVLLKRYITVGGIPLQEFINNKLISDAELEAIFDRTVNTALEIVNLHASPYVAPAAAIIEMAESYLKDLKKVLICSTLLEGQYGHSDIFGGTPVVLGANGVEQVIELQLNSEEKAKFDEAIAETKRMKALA
Sequence of Calcium-dependent protein kinase 1 (Plasmodium falciparum (isolate 3D7)) (P62344 whole entry, looked up): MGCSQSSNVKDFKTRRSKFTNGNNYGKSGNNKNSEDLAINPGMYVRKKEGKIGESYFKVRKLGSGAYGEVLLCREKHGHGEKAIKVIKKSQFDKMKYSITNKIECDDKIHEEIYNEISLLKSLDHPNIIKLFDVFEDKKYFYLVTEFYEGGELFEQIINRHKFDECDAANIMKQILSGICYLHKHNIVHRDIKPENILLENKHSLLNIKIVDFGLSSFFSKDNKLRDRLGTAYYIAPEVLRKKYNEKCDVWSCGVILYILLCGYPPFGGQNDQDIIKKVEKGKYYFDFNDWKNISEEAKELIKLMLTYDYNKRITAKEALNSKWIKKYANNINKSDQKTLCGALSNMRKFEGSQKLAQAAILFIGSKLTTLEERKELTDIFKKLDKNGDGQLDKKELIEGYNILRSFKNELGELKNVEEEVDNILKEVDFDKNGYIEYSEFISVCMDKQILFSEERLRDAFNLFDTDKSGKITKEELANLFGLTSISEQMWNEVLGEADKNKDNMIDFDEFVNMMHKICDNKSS
Sequence of Plasmodium falciparum protein kinase 6 (PK6, PF3D7_1337100) (Q8IDW1 1-305): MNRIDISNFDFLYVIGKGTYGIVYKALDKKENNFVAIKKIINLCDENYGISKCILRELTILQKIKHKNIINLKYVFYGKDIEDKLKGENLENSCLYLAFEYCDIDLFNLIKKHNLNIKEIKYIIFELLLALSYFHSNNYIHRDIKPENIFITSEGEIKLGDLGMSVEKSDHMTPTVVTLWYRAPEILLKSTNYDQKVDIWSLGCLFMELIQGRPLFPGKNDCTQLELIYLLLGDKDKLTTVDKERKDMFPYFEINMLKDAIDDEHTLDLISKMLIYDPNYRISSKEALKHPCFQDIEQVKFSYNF

O=C(NC1CCCCC1)N(Cc1ccc(-c2cccc(CNC3CCCC3)c2)cc1)C1CCN(Cc2ccccc2)CC1
inactive: inhibition [3] 3% | outcome [5] | outcome [6] | outcome [7] | outcome [8]
active: growth inhibition [1] 59% | inhibition [2] 52% | growth inhibition [4] 95%

Cc1ccc(Nc2nc(-c3ccccn3)cs2)nc1
inactive: inhibition [3] -8% | outcome [5] | outcome [6] | outcome [7] | outcome [8]
active: growth inhibition [1] 97% | inhibition [2] 60% | growth inhibition [4] 94%

Fc1cccc(-c2ccc3c(c2)CC(NCc2c[nH]c4cnccc24)C3)c1 (stereo unspecified)
active: growth inhibition [1] 68% | growth inhibition [4] 100%
inactive: inhibition [2] 24% | inhibition [3] -1% | outcome [5] | outcome [6] | outcome [7] | outcome [8]

CC1(C)N=C(N)N=C(N)N1OCCNCc1ccc(Cl)cc1
inactive: growth inhibition [1] -2% | inhibition [2] 5% | inhibition [3] -5% | outcome [5] | outcome [6] | outcome [7] | outcome [8]
active: growth inhibition [4] 95%

COc1ccc(Cl)cc1N1CCN(CCCNC(=O)c2ccc(-c3nc4ccc(C(F)(F)F)cc4[nH]3)c(C)c2)CC1
active: growth inhibition [4] 95%
inactive: growth inhibition [1] 14% | inhibition [2] 6% | inhibition [3] -2% | outcome [5] | outcome [6] | outcome [7] | outcome [8]

Clc1ccc(-c2cc(-c3csc(NCCN4CCOCC4)n3)on2)c(Cl)c1
inactive: inhibition [2] 39% | inhibition [3] -3% | outcome [5] | outcome [6] | outcome [7] | outcome [8]
active: growth inhibition [1] 86% | growth inhibition [4] 97%

N#CCCN1CCN(Cc2cccc(-c3ccc(-c4nc5ccccc5[nH]4)s3)c2)CC1
inactive: growth inhibition [1] 8% | inhibition [2] 48% | inhibition [3] -4% | outcome [5] | outcome [6] | outcome [7] | outcome [8]
active: growth inhibition [4] 96%

CS(=O)(=O)c1ccc(CNCc2ccc(-c3cccc(-c4nc5ccc(F)cc5[nH]4)c3)cc2)cc1
inactive: inhibition [2] 33% | inhibition [3] -5% | outcome [5] | outcome [6] | outcome [7] | outcome [8]
active: growth inhibition [1] 74% | growth inhibition [4] 102%

Fc1ccc2nc(-c3cccc(-c4cccc(CNCCc5ccncc5)c4)c3)[nH]c2c1
active: growth inhibition [1] 88% | growth inhibition [4] 100%
inactive: inhibition [2] 22% | inhibition [3] 2% | outcome [5] | outcome [6] | outcome [7] | outcome [8]

Cn1cccc1C(=O)NCC(CCNc1cc(=O)c2ccccc2[nH]1)NCc1cc(Br)cc(Br)c1 (stereo unspecified)
active: growth inhibition [1] 52% | growth inhibition [4] 92%
inactive: inhibition [2] -3% | inhibition [3] -2% | outcome [5] | outcome [6] | outcome [7] | outcome [8]

Cc1cccc2[nH]c(-c3ccc(-c4ccc(CNCCCN5CCCC5=O)cc4)cc3)nc12
inactive: growth inhibition [1] 47% | inhibition [2] 7% | inhibition [3] -5% | outcome [5] | outcome [6] | outcome [7] | outcome [8]
active: growth inhibition [4] 100%

CN(C)CCCNc1c2ccccc2nc2ccccc12
active: growth inhibition [4] 91%
inactive: growth inhibition [1] 4% | inhibition [2] 31% | inhibition [3] -3% | outcome [5] | outcome [6] | outcome [7] | outcome [8]

O=C1CCCN1CCCNCc1cccc(-c2cccc(-c3nc4ccc(C(F)(F)F)cc4[nH]3)c2)c1
active: growth inhibition [1] 90% | growth inhibition [4] 101%
inactive: inhibition [2] 28% | inhibition [3] -3% | outcome [5] | outcome [6] | outcome [7] | outcome [8]

O=C(Nc1ccc(Oc2ccccc2)cc1)N[C@H]1CCN(Cc2ccc(OCCCN3CCCCC3)cc2)C1
active: growth inhibition [4] 103%
inactive: growth inhibition [1] 6% | inhibition [2] 13% | inhibition [3] -6% | outcome [5] | outcome [6] | outcome [7] | outcome [8]

O=C(NCC1CCC(C(=O)NC2CCCc3ccccc32)CC1)c1ccc(O)c(-c2cccc([N+](=O)[O-])c2)c1 (stereo unspecified)
active: growth inhibition [1] 97% | growth inhibition [4] 99%
inactive: inhibition [2] 2% | inhibition [3] -2% | outcome [5] | outcome [6] | outcome [7] | outcome [8]

CNCCNCc1cccc(-c2ccc(-c3nc4c(C)cccc4[nH]3)cc2)c1
inactive: growth inhibition [1] 21% | inhibition [2] 17% | inhibition [3] -1% | outcome [5] | outcome [6] | outcome [7] | outcome [8]
active: growth inhibition [4] 98%

Clc1ccc2nc(-c3cccnc3)[nH]c2c1
active: growth inhibition [1] 97% | growth inhibition [4] 92%
inactive: inhibition [2] -11% | inhibition [3] 2% | outcome [5] | outcome [6] | outcome [7] | outcome [8]

C=CCN1C(=O)c2[nH]nc(-c3cc(C)c(C)cc3O)c2C1c1cccc(Br)c1 (stereo unspecified)
inactive: inhibition [2] -14% | inhibition [3] -3% | outcome [5] | outcome [6] | outcome [7] | outcome [8]
active: growth inhibition [1] 82% | growth inhibition [4] 90%

O=C1OC2(CCN(C(=O)c3ccc(-n4cnnn4)cc3)CC2)CN1Cc1ccc(Cl)c(Cl)c1
active: growth inhibition [1] 70% | growth inhibition [4] 97%
inactive: inhibition [2] 11% | inhibition [3] -7% | outcome [5] | outcome [6] | outcome [7] | outcome [8]

C=CCCCNCC(NCCCNc1cc(=O)c2ccccc2[nH]1)c1cc(Br)cc(Br)c1 (stereo unspecified)
inactive: growth inhibition [1] 19% | inhibition [2] -3% | inhibition [3] -1% | outcome [5] | outcome [6] | outcome [7] | outcome [8]
active: growth inhibition [4] 94%

O=C(C1CCN(c2nnnn2-c2ccccc2)CC1)N1CCc2ccccc2C1
inactive: inhibition [2] -7% | inhibition [3] -9% | outcome [5] | outcome [6] | outcome [7] | outcome [8]
active: growth inhibition [1] 97% | growth inhibition [4] 97%

c1cn(CCCNc2ncc(-c3ccsc3)c(-c3nccs3)n2)cn1
active: growth inhibition [1] 51% | growth inhibition [4] 94%
inactive: inhibition [2] -11% | inhibition [3] -4% | outcome [5] | outcome [6] | outcome [7] | outcome [8]

CCN(CC)CCOc1ccc(C(O)(C#CC(O)(c2ccc(C)cc2)c2ccc(OCCN(CC)CC)cc2)c2ccc(C)cc2)cc1 (stereo unspecified)
active: growth inhibition [1] 98% | inhibition [2] 94% | growth inhibition [4] 97%
inactive: inhibition [3] 6% | outcome [5] | outcome [6] | outcome [7] | outcome [8]

Cc1ccc(CN2CCCN(Cc3cccc(NC(=O)c4ccc(Cl)c(Cl)c4)c3)CC2)cc1
inactive: growth inhibition [1] 18% | inhibition [2] 32% | inhibition [3] -1% | outcome [5] | outcome [6] | outcome [7] | outcome [8]
active: growth inhibition [4] 96%

Cc1ccc2c(NN=CC=Cc3ccccc3)cc(C)nc2c1
inactive: growth inhibition [1] 13% | inhibition [2] 3% | inhibition [3] 6% | outcome [5] | outcome [6] | outcome [7] | outcome [8]
active: growth inhibition [4] 92%

Cc1nc(-c2ccc(-c3ccc(C(=O)Nc4ccc(Cl)c(N5CCN(C)CC5)c4)cc3)c(C)c2)no1
active: growth inhibition [4] 101%
inactive: growth inhibition [1] 47% | inhibition [2] 23% | inhibition [3] 4% | outcome [5] | outcome [6] | outcome [7] | outcome [8]

O=C(/C=C/c1ccc(Cl)c(Cl)c1)N1CCN(C(=O)Nc2ccc(F)c(Cl)c2)CC1
active: growth inhibition [1] 87% | growth inhibition [4] 97%
inactive: inhibition [2] 19% | inhibition [3] -6% | outcome [5] | outcome [6] | outcome [7] | outcome [8]

O=C(Nc1ccc2nc3n(c(=O)c2c1)CCCCC3)C(=O)N1CCN(c2ccc(F)cc2)CC1
inactive: inhibition [2] 10% | inhibition [3] -1% | outcome [5] | outcome [6] | outcome [7] | outcome [8]
active: growth inhibition [1] 86% | growth inhibition [4] 93%

COc1cccc(C(=O)NCCc2cccc(Cl)c2)c1OCc1ccccc1
active: growth inhibition [4] 85%
inactive: growth inhibition [1] -1% | inhibition [2] -1% | inhibition [3] 1% | outcome [5] | outcome [6] | outcome [7] | outcome [8]

Nc1nc(N)c2cc(S(=O)(=O)c3ccc4ccccc4c3)ccc2n1
active: growth inhibition [1] 51% | growth inhibition [4] 95%
inactive: inhibition [2] 14% | inhibition [3] 3% | outcome [5] | outcome [6] | outcome [7] | outcome [8]

c1ccc2c(NCCc3cnc[nH]3)c3ccccc3nc2c1
inactive: growth inhibition [1] -1% | inhibition [2] 20% | inhibition [3] 6% | outcome [5] | outcome [6] | outcome [7] | outcome [8]
active: growth inhibition [4] 91%

COc1ccc(NC(=O)Nc2ccc(-c3ccccc3)cc2)cc1Cn1cnc(N2CCCNCC2)cc1=O
inactive: growth inhibition [1] 38% | inhibition [2] 24% | inhibition [3] 8% | outcome [5] | outcome [6] | outcome [7] | outcome [8]
active: growth inhibition [4] 101%

O=c1cc(NCCC2CC=CCN2Cc2ccc(Cl)c(Cl)c2)[nH]c2ccccc12 (stereo unspecified)
active: growth inhibition [1] 77% | growth inhibition [4] 94%
inactive: inhibition [2] 7% | inhibition [3] 4% | outcome [5] | outcome [6] | outcome [7] | outcome [8]

Cc1cc(NC(=O)c2cc(S(=O)(=O)N3CCCCC3)ccc2C)no1
active: growth inhibition [4] 95%
inactive: growth inhibition [1] 29% | inhibition [2] -7% | inhibition [3] -7% | outcome [5] | outcome [6] | outcome [7] | outcome [8]

Cc1ccc(Cn2ncc(N3CCNCC3)c(Cl)c2=O)cc1NC(=O)Nc1ccc(-c2ccccc2)cc1
active: inhibition [2] 56% | growth inhibition [4] 90%
inactive: growth inhibition [1] 30% | inhibition [3] 6% | outcome [5] | outcome [6] | outcome [7] | outcome [8]

CCSc1ccccc1COc1c(C)nc(N)nc1N
active: inhibition [2] 54% | growth inhibition [4] 93%
inactive: growth inhibition [1] 4% | inhibition [3] 3% | outcome [5] | outcome [6] | outcome [7] | outcome [8]

NC(=O)Nc1ccc2cn[nH]c2c1
active: growth inhibition [4] 97%
inactive: growth inhibition [1] -2% | inhibition [2] 4% | inhibition [3] -3% | outcome [5] | outcome [6] | outcome [7] | outcome [8]

C#CC[C@@H](NC(N)=O)C(=O)O
active: growth inhibition [4] 97%
inactive: growth inhibition [1] 0% | inhibition [2] 1% | inhibition [3] -2% | outcome [5] | outcome [6] | outcome [7] | outcome [8]

C[C@H](Cc1ccc(OCCCCCOc2ccc(C[C@@H](C)NC[C@H](O)c3cccc(Cl)c3)cc2)cc1)NC[C@H](O)c1cccc(Cl)c1
inactive: inhibition [3] -1% | outcome [5] | outcome [6] | outcome [7] | outcome [8]
active: growth inhibition [1] 101% | inhibition [2] 99% | growth inhibition [4] 99%

CCn1cc(CN2CCCC(C(=O)Nc3ccc(-c4nc5ccccc5[nH]4)cc3)C2)cn1 (stereo unspecified)
active: growth inhibition [4] 100%
inactive: growth inhibition [1] 26% | inhibition [2] 8% | inhibition [3] -1% | outcome [5] | outcome [6] | outcome [7] | outcome [8]

O=c1cc(NCCCNCc2ccc(C(F)(F)F)c(F)c2)[nH]c2ccccc12
inactive: growth inhibition [1] 26% | inhibition [2] 5% | inhibition [3] 4% | outcome [5] | outcome [6] | outcome [7] | outcome [8]
active: growth inhibition [4] 93%

CCOC(=O)CN1Cc2cc(NCc3ccc4ccc5nc(C)[nH]c(=O)c5c4c3)ccc2C1=O
inactive: inhibition [2] 40% | inhibition [3] 1% | outcome [5] | outcome [6] | outcome [7] | outcome [8]
active: growth inhibition [1] 91% | growth inhibition [4] 84%
